According to PubChem BioAssay (NCATS):
“And” between values parts separate entries of the source, which are not always exact repeats. Equal values may be shown once. Inconclusive results are not listed. The source made the active and inactive calls. Unless noted, calls follow the shape of the dose curve; as a rule, active = well fitted curve in the direction sought with a large enough effect; inconclusive = small, poorly fitted or top-dose-only effect, or another doubt; inactive = no such curve, though single readings can be large; an effect the other way counts as inactive or inconclusive.

Columns and labels:
[1] = Cell Viability - N2a (AID 540); settings: N2a mouse neuroblastoma cell viability; activity change, negative = cytotoxicity: at 92.2 µM (top of the series);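 also: cells exposed to compound for 40 h at 37 °C; plate controls were DMSO alone for no effect and tamoxifen control for full effect; nearly all actives have a fitted effect of over 45% in size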
In short: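 Luminescent ATP signal (CellTiter-Glo, 20 min at room temperature) served as the viability read-out after N2a cells were treated with compounds for 40 hours at 37 °C. Concentration-response data were fitted to the Hill equation for AC50.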

[2] = Cell Viability - Renal Proximal Tubule (AID 545); settings: renal proximal tubule cells viability, primary cells of rat origin; at 91.7 µM (top of the series); also: nearly all actives have a fitted effect of over 40% in size
In short: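 Rat kidney proximal tubule cells, freshly isolated; 1000 cells/well, 5 hr settle, compound 40 hr 37 °C. CellTiter-Glo 20 min RT, luminescence read. AC50 by standard Hill fit.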

[3] = Cellular Toxicity (caspase-3) Jurkat (AID 655); settings: Jurkat caspase-3 activation, luminescence, DMSO = 0%, tamoxifen = 100%; at 92.2 µM (top of the series);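 also: cells exposed to compound for 16 h at 37 °C before reading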
In short: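 Luminescent caspase-3/7 readout (aminoluciferin substrate cleavage) in human T-cell leukemia Jurkat cells after 16 hr compound exposure. Concentration-response normalized to DMSO and 100 uM tamoxifen; AC50 by standard Hill equation.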

[4] = Cell Viability - LYMP1-003 - Assay at 24 hr (AID 963);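 also: plate controls were DMSO only for no effect and tetraoctylammonium bromide positive control for full effect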
In short: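 Cells seeded at 2500/well, 5 hr at 37 C; compounds added; 24 hr at 37 C; CellTiter-Glo added, 30 min room temperature; luminescence read. Decrease in ATP taken as cytotoxicity, AC50 from Hill modelling.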

[5] = Cell Viability - LYMP2-004 (AID 966);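 also: plate controls were DMSO only for no effect and tetraoctylammonium bromide control for full effect; nearly all actives have a fitted effect of over 65% in size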
In short: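 Cells seeded 2500/well, rested 5 hr at 37 C, dosed across a concentration series, incubated 24 hr at 37 C, then CellTiter-Glo added for 30 min at room temperature and luminescence read. Hill fitting gave AC50.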

[6] = Cell Viability - LYMP2-005 (AID 967);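 also: plate controls were DMSO only for no effect and 92 µM tetraoctylammonium bromide control for full effect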
In short: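 Steps: seed 2500 LYMP2-005 cells/well, incubate 5 h at 37 C, add compound, incubate 24 h at 37 C, add CellTiter-Glo, wait 30 min at RT, read luminescence. Concentration-response data fitted to Hill equation for AC50.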

[7] = Cell Viability - LYMP2-015 (AID 971);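 also: 0% = DMSO only and full effect = 92 µM tetraoctylammonium bromide; nearly all actives have a fitted effect of over 55% in size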
In short: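 Luminescent ATP read-out (CellTiter-Glo) served as the viability measure after lymphoblastoid cells were exposed to compounds for 24 hours at 37 C. Concentration-response data were fitted with the Hill equation to give AC50.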

[8] = Cell Viability - LYMP2-019 (AID 973);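 also: 0% = DMSO alone and full effect = 92 µM tetraoctylammonium bromide; nearly all actives have a fitted effect of over 55% in size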
In short: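 Luminescent ATP read-out (CellTiter-Glo, 30 min room temperature) served as the viability measure after 24 hr treatment of lymphoblastoid cells at 37 C. Concentration-response data were fitted to the Hill equation for AC50.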

[9] = Cell Viability - LYMP2-021 (AID 974);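 also: compound exposure lasts 24 hours at 37 °C; % is scaled to controls: 0 for no effect and ±100 for the full control effect; nearly all actives have a fitted effect of over 55% in size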
In short: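 Plate 2500 lymphoblastoid cells per well and incubate 5 hr at 37 C. Add compounds over a concentration range and incubate 24 hr at 37 C. Add CellTiter-Glo, wait 30 min at room temperature, read luminescence.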

[10] = Cell Viability - LYMP2-023 (AID 975);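 also: cellular ATP measured by luciferase luminescence as viability proxy; plate controls were DMSO only for no effect and 92 µM tetraoctylammonium bromide control for full effect; nearly all actives have a fitted effect of over 55% in size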
In short: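 2500 cells/well, 5 hr 37 C; cpd 24 hr 37 C; CellTiter-Glo, 30 min RT; luminescence. qHTS conc-response, Hill fit -> AC50. Pos ctrl tetraoctylammonium bromide.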

[11] = Cell Viability - LYMP2-025 (AID 976);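 also: plate controls were DMSO only for no effect and tetraoctylammonium bromide control for full effect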
In short: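 Seed 2500 LYMP2-025 cells/well; 5 hr at 37 C; add compound; 24 hr at 37 C; add CellTiter-Glo; 30 min RT; read luminescence. AC50 from Hill-modelled concentration-response.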

[12] = Cell Viability - LYMP2-002 (AID 977);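 also: compound exposure lasted 24 h at 37 °C; plate controls were DMSO only for no effect and 92 µM tetraoctylammonium bromide for full effect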
In short: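 Human lymphoblastoid LYMP2-002 cells, 2500 per well, exposed to compounds for 24 h at 37 C in complete medium; viability read as intracellular ATP by CellTiter-Glo luminescence, AC50 from Hill fits.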

[13] = Cell Viability - LYMP2-006 (AID 978); also: % is scaled to controls: 0 for no effect and ±100 for the full control effect; nearly all actives have a fitted effect of over 60% in size
In short: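 qHTS, 1536-well; 2500 cells/well, 5 hr 37 C; cpd 24 hr 37 C; CellTiter-Glo 30 min RT; luminescence. Tetraoctylammonium bromide pos. ctrl. AC50 via Hill eqn.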

[14] = Cell Viability - LYMP2-008 (AID 980); also: % is scaled to controls: 0 for no effect and ±100 for the full control effect; nearly all actives have a fitted effect of over 60% in size
In short: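 qHTS, human lymphoblastoid line, 2500 cells/well; 5 hr preincubation, 24 hr compound, 37 C. CellTiter-Glo ATP luminescence. AC50 via Hill equation. Tetraoctylammonium bromide positive control.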

[15] = Cell Viability - LYMP2-026 (AID 989); also: % is scaled to controls: 0 for no effect and ±100 for the full control effect; nearly all actives have a fitted effect of over 50% in size
In short: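 Luminescent ATP signal (CellTiter-Glo, 30 min room temperature) measures viable lymphoblastoid cells after 24 hr compound treatment at 37 C. Decreased ATP reflects acute toxicity; AC50 values come from Hill-equation modeling.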

[16] = Cell Viability - LYMP1-002 - Assay at 24 hr (AID 993); also: % is scaled to controls: 0 for no effect and ±100 for the full control effect
In short: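 Cells plated 2500/well, 5 hr 37 C; compounds added, 24 hr 37 C; CellTiter-Glo added, 30 min RT; luminescence read. Tetraoctylammonium bromide positive control. Hill-equation AC50.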

[17] = Cell Viability - LYMP1-002 - Assay at 40 hr (AID 994);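 also: 0% = DMSO only and full inhibition = 92 µM tetraoctylammonium bromide; nearly all actives have a fitted effect of over 60% in size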
In short: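 Luminescent ATP signal served as the viability readout, with decreases taken as toxicity. Cells were treated with compounds across a concentration range for 40 hours at 37 C, and AC50 values came from standard Hill modeling.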

[18] = molecular target: Retinoic acid receptor RXR-alpha (Homo sapiens) (UniProt P19793); assay: qHTS assay for small molecule antagonists of retinoid X receptor alpha signaling (AID 588546; active = well fitted inhibition curve with a large enough effect in the signal ratio, with a control signal flat, not every such curve was filed as active; the % refers to the signal ratio;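 also: cells stimulated with 9-cis-retinoic acid as agonist; % is scaled to controls: 0 for no effect and ±100 for the full control effect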); settings: HEK293T RXRa-UAS-bla, beta-lactamase ratio, antagonist mode
Chain of Retinoic acid receptor RXR-alpha (Homo sapiens) (P19793 whole entry, looked up): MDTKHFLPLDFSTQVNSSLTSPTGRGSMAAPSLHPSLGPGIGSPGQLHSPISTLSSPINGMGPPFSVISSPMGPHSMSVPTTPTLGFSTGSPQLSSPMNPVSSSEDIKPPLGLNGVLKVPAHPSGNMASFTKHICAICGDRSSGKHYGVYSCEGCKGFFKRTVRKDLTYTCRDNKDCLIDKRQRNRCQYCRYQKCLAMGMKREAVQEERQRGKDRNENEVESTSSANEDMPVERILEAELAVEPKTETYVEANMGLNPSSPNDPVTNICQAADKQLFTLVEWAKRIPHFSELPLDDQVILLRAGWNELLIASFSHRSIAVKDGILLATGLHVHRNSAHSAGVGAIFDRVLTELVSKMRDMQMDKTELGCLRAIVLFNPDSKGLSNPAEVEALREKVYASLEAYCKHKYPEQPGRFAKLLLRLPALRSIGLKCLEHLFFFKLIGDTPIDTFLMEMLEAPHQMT
In short: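 Beta-lactamase reporter inhibition, read as CCF4 fluorescence ratio (ex 405, em 460/530 nm) after 2 h at RT. HEK293T UAS-bla cells, 2500/well, were stimulated with 9-cis-RA at 500 or 100 nM final alongside test compound for 18 h at 37 C.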

[19] = qHTS assay for small molecule agonists of the antioxidant response element (ARE) signaling pathway measured by Nrf2-dependant transcriptional activity - cell viability counter screen (AID 720653; active = well fitted curve in the direction sought with a large enough effect in the repeat runs; an effect the other way counts as inactive or inconclusive; also: % is scaled to controls: 0 for no effect and ±100 for the full control effect); settings: ARE-bla HepG2 viability, CellTiter-Glo ATP luminescence, 16 h; max response: active compounds read low
In short: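 ARE-bla HepG2 cells treated with compounds for 16 h at 37C; this counter screen measures viability as intracellular ATP by CellTiter-Glo luminescence after 30 min at room temperature.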

[20] = qHTS assay for cell viability of the p53RE-bla HCT-116 cell line (AID 743292)
In short: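 Viability of compound-treated p53RE-bla HCT-116 cells is taken from ATP-dependent luciferase luminescence. Treatment lasts 16 h at 37 C after a 5 h settling period; detection follows 30 min at room temperature.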

Clc1cc(Cl)c(Cl)c(Cl)c1Cl
inactive: activity change, negative = cytotoxicity [1] -10.3% | activity change, negative = cytotoxicity [2] -5.98% | caspase-3 activation [3] 1.31% | Potency [4] | Potency [5] | Potency [6] | Potency [7] | Potency [8] | Potency [9] | Potency [10] | Potency [11] | Potency [12] | Potency [13] | Potency [14] | Potency [15] | Potency [16] | Potency [17] | max response [18] -0.48% and -22.2% | max response [19] -0.0319% and -1.01% | Potency [20]

ClCCCl
inactive: activity change, negative = cytotoxicity [1] 3.03% | activity change, negative = cytotoxicity [2] -0.883% | caspase-3 activation [3] 2.03% | Potency [4] | Potency [5] | Potency [6] | Potency [7] | Potency [8] | Potency [9] | Potency [10] | Potency [11] | Potency [12] | Potency [13] | Potency [14] | Potency [15] | Potency [16] | Potency [17] | max response [18] -2.31% and -1.04% and -10.6% | max response [19] 20.3% and 6% and -12.9% | Potency [20]

CCC(O)OC(O)CC (stereo not given)
inactive: activity change, negative = cytotoxicity [1] 5.7% and 11.3% | activity change, negative = cytotoxicity [2] -7.55% and -1.85% | caspase-3 activation [3] 0.389% and 0.685% | Potency [4] | Potency [5] | Potency [6] | Potency [7] | Potency [8] | Potency [9] | Potency [10] | Potency [11] | Potency [12] | Potency [13] | Potency [14] | Potency [15] | Potency [16] | Potency [17] | max response [18] -3.68% and -1.43% | max response [19] 1.91% [middle of 4 runs] | Potency [20]

COc1ccc2nc(N)sc2c1
inactive: activity change, negative = cytotoxicity [1] -0.684% | activity change, negative = cytotoxicity [2] -14.7% | caspase-3 activation [3] -5.35% | Potency [4] | Potency [5] | Potency [6] | Potency [7] | Potency [8] | Potency [9] | Potency [10] | Potency [11] | Potency [12] | Potency [13] | Potency [14] | Potency [15] | Potency [16] | Potency [17] | max response [18] 1.97% and 2.53% | max response [19] -11.5% and -7.03% | Potency [20]

Clc1cc(Cl)c(Cl)cc1Cl
inactive: activity change, negative = cytotoxicity [1] 2.22% | activity change, negative = cytotoxicity [2] -8.1% | caspase-3 activation [3] 2.8% | Potency [4] | Potency [5] | Potency [6] | Potency [7] | Potency [8] | Potency [9] | Potency [10] | Potency [11] | Potency [12] | Potency [13] | Potency [14] | Potency [15] | Potency [16] | Potency [17] | max response [18] 6.25% and -33.5% | max response [19] 2.91% and 4.61% | Potency [20]
